# This is part of a sample that, as a whole, favours compounds with a hit. Of some 83,000 tested, about 20% had one in any assay.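 96-well plates, one dose, 48 hours. Percent growth reported; active if below 10.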 Values without a mark were called inactive. The source made the active and inactive calls.
# Key:
# Test in all cases: NCI-60 one-dose screen, 48 h (100 = growth as untreated, 0 = no growth, -100 = all killed)
# Conditions in all cases: 10 µM
# NCI-H23 lung = system: NCI-H23 lung
# NCI-H226 lung = system: NCI-H226 lung
# NCI-H322M lung = system: NCI-H322M lung
# HOP-62 NSCLC = system: HOP-62 NSCLC
# NCI-H460 lung = system: NCI-H460 lung
# HOP-92 NSCLC = system: HOP-92 NSCLC
# NCI-H522 lung = system: NCI-H522 lung
# A549/ATCC NSCLC = system: A549/ATCC NSCLC
# 786-0 renal = system: 786-0 renal
# K-562 leukemia = system: K-562 leukemia
# MALME-3M melanoma = system: MALME-3M melanoma
# MDA-MB-231 breast = system: MDA-MB-231 breast
# RXF 393 renal = system: RXF 393 renal
# SF-268 CNS = system: SF-268 CNS
# SF-295 CNS = system: SF-295 CNS
# SF-539 CNS = system: SF-539 CNS
# UACC-257 melanoma = system: UACC-257 melanoma
# M14 melanoma = system: M14 melanoma
# COLO 205 colon = system: COLO 205 colon
# DU-145 prostate = system: DU-145 prostate
SMILES,growth (NCI-H23 lung),growth (NCI-H226 lung),growth (NCI-H322M lung),growth (HOP-62 NSCLC),growth (NCI-H460 lung),growth (HOP-92 NSCLC),growth (NCI-H522 lung),growth (A549/ATCC NSCLC),growth (786-0 renal),growth (K-562 leukemia),growth (MALME-3M melanoma),growth (MDA-MB-231 breast),growth (RXF 393 renal),growth (SF-268 CNS),growth (SF-295 CNS),growth (SF-539 CNS),growth (UACC-257 melanoma),growth (M14 melanoma),growth (COLO 205 colon),growth (DU-145 prostate)
O=C(O)C(c1ccccc1)C(O)c1ccccc1 (centres undefined),104%,77.8%,97.6%,101%,106%,93%,96.1%,90.8%,107%,100%,117%,102%,107%,105%,96.5%,98.4%,85.7%,104%,,
O=c1[nH]c(O)c(/C=C2/C=Nc3ccccc32)[nH]1,101%,92.1%,107%,99.4%,99.3%,84.5%,,91.3%,107%,86.1%,125%,89.6%,103%,82.1%,125%,91.5%,101%,99.4%,101%,99.3%
Cc1cccc(C(=O)N(C(C)C)C(C)C)c1,102%,87.7%,104%,86.4%,99.2%,79.6%,79.9%,86.3%,99.7%,104%,95.5%,109%,107%,99%,90.4%,96.3%,87.3%,96.1%,,103%
COc1ccc(NC(=O)CCl)cc1,61.7%,82.5%,99.1%,81.1%,83.1%,87.3%,47.8%,84.6%,80.7%,93.4%,88.6%,81.6%,69.7%,73.3%,101%,83.5%,60.4%,75.1%,,94.6%
O=C(NC1CCCCC1)OCc1c(COC(=O)NC2CCCCC2)c(-c2ccc(Cl)c(Cl)c2)n2c1CCC2,22.7%,2.9% (active),48.6%,27.4%,3.73% (active),-1.46% (active),-23.9% (active),,8.95% (active),10.5%,31.8%,42.3%,-13.6% (active),29.2%,24.7%,20.1%,66.2%,21.6%,31.8%,20.2%
O=[N+]([O-])c1ccc(CO)cc1,104%,98.4%,98.9%,90.8%,98.7%,110%,104%,,94.4%,93.7%,99.3%,95.2%,97.9%,107%,94.4%,97.9%,,103%,109%,115%
COC(=O)/C=C1\Sc2cc(F)ccc2NC1=O,95.7%,101%,100%,96.5%,112%,82.4%,107%,95.7%,94.3%,91.2%,102%,107%,,110%,118%,104%,91%,93.3%,,126%
CC1(C)N=C(N)N=C(N)N1c1cccc(Br)c1,20.8%,58.8%,46.9%,15.4%,18.2%,83%,52.5%,30.6%,10.3%,23.2%,68.9%,77.6%,66.8%,37.2%,-8.36% (active),16.2%,56%,,,53.4%
CCOC(=O)C1=C(Nc2ccc(Br)cc2)C(=O)N(CC)C1,98.8%,86.3%,95.6%,85.9%,107%,48.3%,,98.8%,91.4%,106%,101%,81.8%,92.9%,96.8%,87%,84.9%,,110%,108%,107%
CCCCCCCCCCCCCCCCC1CC(=O)OC1=O (centres undefined),107%,103%,114%,95.2%,118%,125%,98.6%,98.5%,,,114%,98.3%,116%,113%,99.3%,104%,104%,,111%,121%
Nc1ccc(CC(=O)O)c(N)c1,92.3%,92%,97.6%,102%,103%,94.5%,99.3%,99.7%,107%,104%,94.3%,103%,102%,94%,104%,102%,101%,100%,,
CN1C(=O)CN2CCc3ccccc3C2c2cc(Cl)ccc21 (centres undefined),87.1%,60.8%,93.4%,79.8%,97.5%,77.2%,75.7%,,97.4%,92.6%,94.3%,93.6%,93.7%,103%,105%,89.4%,112%,97.2%,110%,119%
CC1(C)N=C(N)N=C(N)N1c1ccc(Cl)cc1,37.2%,76.1%,59.2%,36.9%,18.3%,132%,46.6%,27.4%,17.7%,20.1%,63.4%,69%,71%,36.6%,4.05% (active),22.7%,64%,,,55.2%
COc1ccc(C(O)c2ccccc2)cc1 (centres undefined),97.6%,94%,93.7%,90.6%,98.7%,93.4%,94.8%,,100%,88.5%,101%,95.5%,111%,93.8%,102%,102%,,103%,106%,108%
Brc1cnc2ccccc2c1,103%,105%,106%,100%,109%,95.1%,,104%,109%,107%,94.6%,113%,121%,97.2%,101%,103%,103%,97.7%,100%,102%
OC1CCCc2ccccc21 (centres undefined),104%,104%,89.6%,104%,101%,112%,,51.3%,103%,97.9%,78.8%,117%,,116%,93.2%,96.4%,,113%,115%,114%
O=S(=O)(O)c1ccc(Cl)c(Cl)c1,101%,111%,127%,102%,110%,94.3%,,95.5%,98.5%,105%,,108%,132%,113%,112%,107%,124%,101%,117%,120%
c1cc2cccc3c4cccc5cccc(c(c1)c23)c54,101%,98.8%,119%,97.7%,109%,89.6%,,125%,,110%,119%,94.4%,106%,101%,118%,99%,125%,106%,104%,115%
COC(=O)C(O)c1ccccc1 (centres undefined),106%,107%,125%,105%,105%,95.6%,,115%,,101%,134%,91%,111%,102%,139%,98%,116%,105%,111%,114%
O=C1Cc2ccccc2C(=O)O1,107%,108%,110%,108%,108%,92%,,110%,,106%,122%,108%,114%,110%,107%,103%,91.9%,98.7%,123%,129%

# Source: PubChem BioAssay (NCI)
